Experimental findings from PubChem BioAssay (NCI) are described below.

Experiment in all cases: NCI-60 one-dose screen, 48 h (100 = growth as untreated, 0 = no growth, -100 = all killed)
Common to all, as to conditions: 10 µM unless noted

Test [1] relates to NCI-H23 lung.
The subject of test [2] is NCI-H226 lung.
Test [3] relates to NCI-H322M lung.
Test [4] has as its system HOP-62 NSCLC.
Test [5] relates to NCI-H460 lung.
For test [6], the system named is HOP-92 NSCLC.
Test [7] relates to NCI-H522 lung.
The test system of test [8] is A549/ATCC NSCLC.
Test [9] relates to 786-0 renal.
The test system of test [10] is COLO 205 colon.
Test [11] concerns DU-145 prostate.
Test [12] concerns K-562 leukemia.
The test system of test [13] is MALME-3M melanoma.
In test [14] the test system is MDA-MB-231 breast.
Test [15] relates to RXF 393 renal.
Test [16] deals with SF-268 CNS.
Test [17] concerns SF-295 CNS.
For test [18], the system named is SF-539 CNS.
Test [19] has as its system UACC-257 melanoma.
Test [20] has as its system M14 melanoma.

The panel holds about 83,000 compounds, 20% with a hit somewhere; the sample as a whole holds those more often.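 Assay: single dose, 48 h. Readout: percent growth (0 = no net growth; negative = cell death). Active: <10.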 A number with no mark means an inactive call. The source made the active and inactive calls.

Take `Fc1ccc(/C=C/[C@@H]2C[C@@H](F)CCO2)cc1`: the growth in [1] is 104%; in [2] it was 101%; in test [3], 82.1%; in test [4] it was 105%; in [5], 99.7%; in [6], 73.6%. The growth in test [7] is 91%; in [8] it was 106%; in test [9] it was 94.4%; in test [10], 102%; in [11], 113%; in [12], 64.2%. The growth in [13] was 99.7%; in test [14], 98.2%; in [15], 96.4%; in test [16], 104%; in [17] it was 94.8%; in test [18], 103%. Also, the growth in test [19] is 93.9%; in [20], 85.5%.

In the case of `Cn1cc(-c2nonc2-c2c[nH]c3ccccc23)c2cc(Br)ccc21`, the growth in [1] is 52.9%; in [2] it was 75.5%; in test [3], 53.2%; in test [4], 25.2%; in test [5], 14.9%; in test [6] it was 63.4%. For the same molecule, the growth in test [7] was 7.04% (active); in test [8] it was 27.9%; in test [9], 50.6%; in test [10] it was 15%; in test [11] it was 58.1%; in [12] it was 11.1%. Also, the growth was 40.8% in [13]; 37% in [14]; 70.9% in test [15]; 43.3% in test [16]; 24.5% in test [17]; 40.1% in test [18]. Also, the figures for the growth in test [19] and in test [20] were 71.5% and 18.5%, respectively.

On to `CCOC(=O)c1[nH]cc2c1CCc1sc(Nc3ccccn3)nc1-2`, for which the growth was 66.7% in [1]; 57.2% in [2]; 96% in test [3]; 92.3% in test [4]; 85.9% in test [5]; 56.3% in test [6]. Besides, the growth in test [7] is 66.2%; in [8], 70.2%; in [9], 98.7%; in test [10] it was 93.7%; in test [11], 74.4%; in test [12], 59.5%. For the same molecule, the growth was 108% in [13]; 82.3% in [14]; 86.2% in [15]; 89.4% in test [16]; 86.5% in test [17]; 101% in [18]. The figures for the growth in [19] and in test [20] were 73.8% and 86.3%, respectively.

Turning to `C=C(C)[C@@H]1CC[C@]2(C(=O)Nc3ccccn3)CC[C@]3(C)[C@H](CC[C@@H]4[C@@]5(C)CCCNC(C)(C)[C@@H]5CC[C@]43C)[C@@H]12`, the growth is 19.5% in test [1]; 43.3% in test [2]; 65.5% in [3]; 30.4% in test [4]; -40.3% (active) in [5]; 41.8% in test [6]. Also, the growth in [7] is 12.6%; in test [8] it was 23.1%; in [9] it was 33.9%; in [10], -62.2% (active); in [11], 34.8%; in test [12], -1.45% (active). The growth in test [13] is -2.67% (active); in test [14], 49.9%; in test [15], 51.3%; in [16], 39.8%; in [17], 44.4%; in test [18] it was 34.1%. The results for the growth in test [19] and in [20] were 9.84% (active) and 26.6%, respectively.

On to `COc1ccc2cc(C(=O)N3CCC([C@@H](C)C(=O)NCc4ccc5c(c4)OCO5)CC3)[nH]c2c1`, for which the growth in test [1] was 26.3% [50 µM]; in [2] it was -5.97% [50 µM] (active); in test [3], 86.7% [50 µM]; in test [4], -1.78% [50 µM] (active); in test [5], 41.9% [50 µM]; in test [6], -17.6% [50 µM] (active). Also, the growth in [7] is -6.66% [50 µM] (active); in test [8], 53.7% [50 µM]; in [9], -10.5% [50 µM] (active); in [10], 88.5% [50 µM]; in test [11] it was 60.5% [50 µM]; in [12], 77.2% [50 µM]. For the same molecule, the growth was 44.2% [50 µM] in test [13]; 34.1% [50 µM] in test [14]; -1.62% [50 µM] (active) in test [15]; 32.9% [50 µM] in test [16]; 48.1% [50 µM] in test [17]; 41.1% [50 µM] in [18]. For the same molecule, the figures for the growth in test [19] and in [20] were 77.8% [50 µM] and 65.2% [50 µM], respectively.

As to `COCCn1cc(-c2csc(-c3c[nH]c4ccc(F)cc34)n2)c2cccnc21`, the growth is 34.8% in test [1]; 57.5% in test [2]; 63.2% in test [3]; 44% in test [4]; 15.1% in test [5]; 38% in [6]. The growth is -11.7% (active) in [7]; 22.1% in test [8]; 40.4% in test [9]; 11.5% in test [10]; 64.6% in test [11]; 8.38% (active) in [12]. Further, the growth in [13] is 45%; in test [14], 27.5%; in [15] it was 65%; in test [16], 46.5%; in [17] it was 16.1%; in test [18] it was 46.8%. Also, the results for the growth in test [19] and in test [20] were 36.5% and 13.2%, respectively.

On to `Cc1nc2sc(C(=O)Nc3ccccn3)c(N)c2cc1C(C)O` (stereo not given), for which the growth in test [1] is 84.3%; in test [2], 85.8%; in test [3], 83.1%; in test [4], 63.9%; in test [5], 80.2%; in test [6], 74.3%. In addition, the growth in test [7] was 59.9%; in test [8], 82%; in test [9] it was 82.1%; in [10], 75.1%; in test [11], 103%; in [12] it was 31.1%. The growth in [13] was 97.9%; in test [14], 59.1%; in [15], 71.2%; in [16] it was 83.6%; in test [17], 65.1%; in test [18] it was 59.8%. Also, the growth in [19] was 81.6%; in [20], 49.3%.

Regarding `Cc1c(O)cc(-c2cnc(N/N=C/c3ccccc3)s2)c(O)c1C`, the growth was 97.7% in [1]; 92.4% in [2]; 97.6% in [3]; 107% in test [4]; 102% in test [5]; 92.6% in test [6]. Moreover, the growth is 82.3% in [7]; 94.1% in test [8]; 117% in test [9]; 111% in test [10]; 105% in [11]; 89.9% in test [12]. Further, the growth in test [13] was 107%; in test [14] it was 101%; in [15] it was 102%; in test [16], 91.6%; in test [17], 103%; in [18], 100%. In addition, the growth in [19] was 95.5%; in [20] it was 95.9%.
